CYP2C9 activ = increases human cytochrome P450 2C9 activity; P11712; recombinant CYP2C9, luciferin-H conversion, luminescence; stronger effect = higher value; factor 1 = untreated enzyme, 0 = blocked; activation factor at 5 µM; actives 1.4% (n = 96,000);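 active = activation factor of 2 or more for CYP2C9 at a 5 µM dose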
Target sequence (P11712 whole entry, looked up): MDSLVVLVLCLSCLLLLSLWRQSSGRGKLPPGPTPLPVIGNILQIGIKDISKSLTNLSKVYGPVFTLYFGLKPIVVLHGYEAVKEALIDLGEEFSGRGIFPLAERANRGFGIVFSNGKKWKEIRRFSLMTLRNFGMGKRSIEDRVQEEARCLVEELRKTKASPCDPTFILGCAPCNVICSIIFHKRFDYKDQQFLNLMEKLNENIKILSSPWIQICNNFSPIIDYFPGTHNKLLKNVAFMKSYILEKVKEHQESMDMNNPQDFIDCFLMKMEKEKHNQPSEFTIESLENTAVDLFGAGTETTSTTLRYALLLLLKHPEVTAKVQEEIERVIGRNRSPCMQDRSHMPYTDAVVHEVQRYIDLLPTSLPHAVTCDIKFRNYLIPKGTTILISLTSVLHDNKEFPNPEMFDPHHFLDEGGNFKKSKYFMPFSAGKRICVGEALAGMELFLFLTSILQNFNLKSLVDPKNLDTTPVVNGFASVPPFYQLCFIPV
CYP2C19 inh = human CYP2C19 inhibition | P33261 | CYP2C19 Supersomes, luciferin-H EGE luminescence, 30 min | inhibition, % at 5 µM | actives 21% (n = 96,000);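 active = CYP2C19 inhibition above a set limit at 5 µM in the primary screen, cut at about 50% in these data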
PostGolgi yeast = growth inhibition of a yeast mutant, post-Golgi transport screen | inhibition, % at 10 µM | post-Golgi transport phenotypic cell assay | actives 0.9% (n = 98,000);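 also: yeast cells grown in 1536-well plates; yeast grown about 18 h at 30C before absorbance read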
CYP2C9 inh = human CYP2C9 inhibition | P11712 | CYP2C9 Supersomes, luciferin-H conversion, luminescence | inhibition, % at 5 µM | actives 20% (n = 96,000) | AID 777;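 active = blocking of liver enzyme CYP2C9 beyond about 50% at 5 µM, limit read from the data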
PostGolgi ctrl = yeast control strain growth, post-Golgi counter-screen; efflux-deficient yeast background strain, growth absorbance A615, 16 h; inhibition, % at 10 µM; actives 5% (n = 98,000); AID 738
CYP2C19 activ = cytochrome P450 2C19 (human) activation. P33261. recombinant CYP2C19, luciferin-H EGE luminescence; stronger effect = higher value; 0 = fully inhibited enzyme, 1 = untreated enzyme. activation factor at 5 µM. 96,000 tested, under 10 active;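 active = activation factor of at least 2 at 5 µM in the primary screen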
Large screens that a line does not name were inactive. Sampled rows, rich in hits. Any-hit rate of the full collection: about 32%. Rule as the data show it, unless noted: active = inhibition above about 30%; inactive = the rest.

O=C(C1CC(=O)N(c2ccc(F)c(Cl)c2)C1)N1CCC2(CC1)OCCO2 (configuration not stated)	none
C=CCn1c(O)c(C(C)=NCCN2CCOCC2)c(=O)[nH]c1=O	none
COc1cccc(N2CCN(Cc3ccc(Cl)cc3)CC2)c1	CYP2C19 inh 88, CYP2C9 inh 72
CCCC(C)C1(CC)C(=O)NC(=Nc2ccc(F)cc2)NC1=O (configuration not stated)	CYP2C9 inh 58.2
CN(C)c1ccc(CN2CC=C(c3ccc(F)cc3)CC2)cc1	CYP2C19 inh 62
Nc1ccc(S(=O)(=O)N2CC3CC(C2)c2cccc(=O)n2C3)cc1 (configuration not stated)	none
CCC(=NCc1cccnc1)c1c(O)n(Cc2ccccc2)c(=O)[nH]c1=O	CYP2C19 inh 95.3, CYP2C9 inh 68.7
Cc1ccccc1C1=NCC(=O)N(CC(=O)NCc2ccco2)c2sc3c(c21)CCCC3	CYP2C19 inh 66, CYP2C9 inh 84
Clc1ccccc1CN1CCN(c2ccccc2)CC1	CYP2C19 inh 99
COc1cccc(OC)c1C1=NCC(=O)Nc2c1oc1ccc(Br)cc21	CYP2C9 inh 65.1
CCCCN1C(=O)C(C2c3ccccc3C(=O)N2Cc2ccccc2)C(=O)NC1=S (configuration not stated)	CYP2C9 inh 54.0
O=C1NC(=O)[C@]2(Cc3ccccc3N3CCN(c4ccccc4)CC32)C(=O)N1Cc1ccccc1 (some centres not stated)	CYP2C19 inh 71, CYP2C9 inh 91
COc1ccc(CCNC(=O)c2c(N)n(CCN3CCOCC3)c3nc4ccccc4nc23)cc1OC	CYP2C19 inh 54, CYP2C9 inh 83
CC1CC2(O)c3nonc3CCC2N1O (configuration not stated)	none (no result: PostGolgi yeast, PostGolgi ctrl)
CCCOC(=O)c1c(N)n(Cc2cccs2)c2nc3ccccc3nc12	PostGolgi ctrl 48
CCC(C)n1c(O)c(C(c2ccccn2)c2c(O)n(C(C)CC)c(=S)[nH]c2=O)c(=O)[nH]c1=S (configuration not stated)	none
Cc1ccc2c(c1)C1CN(C)CCC1N2C(=O)Nc1cccc(Cl)c1 (configuration not stated)	none
COc1ccc(C(CC(=O)N2CCC3(CC2)OCCO3)NS(=O)(=O)c2ccc(F)cc2)cc1 (configuration not stated)	none
CC(=NC(C)c1ccccc1)c1c(O)[nH]c(=O)[nH]c1=O (configuration not stated)	none
CC(=NCC1CCCO1)c1c(O)n(Cc2ccccc2)c(=O)[nH]c1=O (configuration not stated)	none
C[N+]12CCC(CC1)C(C#N)(N1CCOCC1)C2 (configuration not stated)	none
CCC(=NCCCn1ccnc1)c1c(O)n(Cc2ccccc2)c(=O)[nH]c1=O	CYP2C19 inh 94.5, CYP2C9 inh 97.4
CCCc1nc2ccccc2c(=O)n1-c1cccc(OC)c1	CYP2C19 inh 51
Cc1ccc(S(=O)(=O)N2CC3CC(C2)c2cccc(=O)n2C3)cc1 (configuration not stated)	PostGolgi yeast 33
O=c1cccc2n1CC1CC2CN(Cc2cccc(Cl)c2Cl)C1 (configuration not stated)	CYP2C19 inh 88
Nc1c(C(=O)OC2CCCCC2)c2nc3ccccc3nc2n1CC1CCCO1 (configuration not stated)	none
Nc1c(C(=O)NCc2ccco2)c2nc3ccccc3nc2n1CCN1CCOCC1	CYP2C9 inh 61
CCC(C)C1N=C(c2ccccc2)c2cc(Cl)ccc2N(CC(=O)NCc2ccco2)C1=O (configuration not stated)	none
O=c1cccc2n1CC1CC2CN(C(c2ccccc2)c2sc3ncnn3c2O)C1 (configuration not stated)	none
CCCCn1c(N)c(C(=O)NCc2cccs2)c2nc3ccccc3nc21	none
COCCOC(=O)c1c(C)n(C)c2ccc(OC(=O)N(C)C)cc12	CYP2C9 inh 54
CCC(=O)N1c2ccc(S(=O)(=O)CCC(=O)N3CCC4(CC3)OCCO4)cc2CC1C (configuration not stated)	none
O=C(CN1CCCCC1)NCC(=O)Nc1ccc(Br)cc1C(=O)c1ccccc1	none
O=c1cccc2n1CC1CC2CN(Cc2c(F)cccc2Cl)C1 (configuration not stated)	CYP2C19 inh 99, CYP2C9 inh 55
Cc1c2cnn(CC(=O)N3CCC4(CC3)OCCO4)c(=O)c2c(C)n1Cc1ccccc1F	none
CC12CCCCC1=NC(c1ccc(Br)cc1)N2O (configuration not stated)	none
CN(C)C=C1C(=O)N(C2CCCCC2)C(=O)N(C2CCCCC2)C1=O	none
CCN1/C(=C\C=C\C2=[N+](CC)c3ccccc3C2(C)C)C(C)(C)c2ccccc21	CYP2C19 inh 92, PostGolgi yeast 99, CYP2C9 inh 69, PostGolgi ctrl 96
CC(C)Cc1[nH]c(=O)c(C#N)c2c1CCC2	PostGolgi yeast 35
Cc1ccc(C(c2nnnn2Cc2ccccc2)N2CC=C(c3ccc(F)cc3)CC2)cc1 (configuration not stated)	CYP2C19 inh 70.1, CYP2C9 inh 50.5
Clc1ccc(N2CCN(Cc3ccccc3Cl)CC2)cc1	none
O=c1c2ccccc2nc(-c2ccoc2)n1-c1ccccc1	none
Clc1cccc(Cl)c1CN1CCN(c2ccccc2)CC1	CYP2C19 inh 95
CC1CCC(C(=O)NC(C(=O)N2CCC3(CC2)OCCO3)C(C)C)CC1 (configuration not stated)	none
O=C(c1cc(S(=O)(=O)N2CCCCC2)ccc1F)N1CCC2(CC1)OCCO2	none
C=C1N2CCC(CC2)C1(O)c1ccccc1C (configuration not stated)	none
O=C1NC(=O)[C@]2(Cc3ccccc3N3CCN(c4ccccc4)CC32)C(=O)N1c1ccccc1 (some centres not stated)	CYP2C19 inh 63, CYP2C9 inh 91
CCOc1cccc(OCC)c2c(C)[n+](CC3CCCO3)c(C)c1-2 (configuration not stated)	none
CCOCCCn1c(N)c(C(=O)Nc2sc3c(c2C(=O)OC)CCCC3)c2nc3ccccc3nc21	none
Cc1ccc(NC(=O)CN2C(=O)CN=C(c3ccccc3)c3cc(Cl)ccc32)cc1	CYP2C19 inh 90, CYP2C9 inh 80, PostGolgi ctrl 46
Cc1[nH]c2ccccc2c1C1=CCNCC1	CYP2C9 inh 74
CCOP(=O)(OCC)C(NC(=O)C(C)C)C(Cl)(Cl)Cl (configuration not stated)	none
COc1ccc2c(c1)CC1(CN2C)C(=O)NC(=O)N(CCc2ccccc2)C1=O (configuration not stated)	none
